Only a selection was taken, and hits are over-represented in it overall.
TTR transcr act: increases transthyretin transcription. SH-SY5Y TTR promoter Gaussia luciferase, luminescence; 100% = recombinant luciferase protein wells. activation, % at 16.7 µM. actives 1.3% (n = 92,000). AID 1117267;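 active means activation above the mean of all tested compounds plus 3 SD, cut at about 9.5% in these data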;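 further: cells exposed to compounds for one day before reading; 0% = median of all test compound wells on the plate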
TTR inh HuH7: decreases TTR transcription in HuH7 cells in activator counter-screen. shares compounds with TTR transcr act. HuH7 TTR promoter-Gaussia luciferase reporter, luminescence. inhibition, % at 16.7 µM. actives 4% (n = 1,100). AID 1117279;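 active means average inhibition above the solvent-only control wells' mean plus 3 SD, cut at about 15% in these data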;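 further: 0% = cells with DMSO only and 100% = cells with inhibitor control FD; inhibitors lower well luminescence so higher value means more inhibition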
TTR up confirm: confirmation of human transthyretin transcription activators; 1,100 tested, under 10 active; AID 1117280; activation, % at 16.7 µM; SHSY5Y TTR promoter Gaussia luciferase, luminescence; 100% = purified Lucia enzyme wells, no cells; shares compounds with TTR transcr act;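 active means mean activation above a set limit taken from the earlier primary screen, cut at about 11% in these data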;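 further: 0% = DMSO-treated cells and 100% = recombinant Lucia luciferase without cells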
An asterisk follows results filed as active.

SMILES	TTR transcr act	others
O=C(NC1CCCC1)C1C(c2ccc(C(F)(F)F)cc2)=Nc2ccccc2N1C(=O)c1cccc2ccccc12 (configuration not stated)	0.7
CC(C)OC(=O)/C(=C\c1ccccc1)NC(=O)c1ccccc1	-0.2
O=C(NN=Cc1ccc(Cl)cc1Cl)C1CC1	1.5
COc1cccc(C2C(C#N)=C(N)Oc3cc(C)n(Cc4ccccn4)c(=O)c32)c1OC (configuration not stated)	3.9
COc1cc(C#N)ccc1OCC(=O)NCCC1=CCCCC1	1.1
CCC(CC)C(=O)Nc1cc(=O)n(C)c(=O)n1C	-0.8
CCCn1c(SCC(=O)N2CCc3ccccc32)nnc1-c1ccco1	-1.6
CC(C)[C@H](NC(=O)[C@@H]1Cc2ccccc2CN1C(=O)OC(C)(C)C)C(=O)NCC1CCC(C(=O)O)CC1 (some centres not stated)	-0.3
CN1CCN(C2=C(Cl)C(=O)N(CCc3ccccc3)C2=O)CC1	4.6
CC1(C)Oc2ccc3ccc(=O)oc3c2-c2cn[nH]c21	10.4*	TTR inh HuH7=5.5;TTR up confirm=0.1
CC(C)c1ccc(NC(=O)O[C@H]2CC[C@@]34CCCN3C(=O)CCC[C@H]4[C@H]2C)cc1	-0.3
Brc1ccc(-c2csc(N3CCC(c4nn[nH]n4)CC3)n2)cc1	2.0
CC1(C(=O)Nc2ccc3c(c2)OCCO3)CCC(=O)N1CC(F)(F)F (configuration not stated)	-2.0
Cc1ccc(NC(=O)c2ncn(CCCNCCCN3CCCC3=O)n2)cc1C	-0.5
COc1ccc(C(=O)OCCN(C)C2CN(Cc3cn(Cc4ccccc4Cl)nn3)S(=O)(=O)C2)cc1OC (configuration not stated)	9.4
O=C(CN1CCCC(O)C1)N1c2ccccc2Sc2ccc(C(F)(F)F)cc21 (configuration not stated)	-3.4
Cc1ccc(C)c(S(=O)(=O)N2CCC3(CC2)OCCO3)c1	-1.3
COc1ccc([N+](=O)[O-])c(OC)c1C(=O)NC(=O)Nc1c(F)cc(F)cc1F	126.5*	TTR inh HuH7=-7.0;TTR up confirm=0.0
O=C(/C=C\c1ccco1)NC(=S)Nc1ccccc1O	-0.2
COc1ccc(SCCc2nnc(-c3ccccc3)o2)cc1	-0.8
C#CCNC(=O)C[C@H]1C(=O)N(CC=C)C2=CCCC[C@@]21C(=O)OCC	-1.6
CCOC(=O)CC[C@H](NC(=O)[C@@H]1CC=C[C@@H]2CCN(Cc3ccc(Cl)cc3)C(=O)[C@@H]21)C(=O)OCC	0.8
COC(=O)[C@]12C[C@H](CC(=O)NCc3cccs3)C(=O)N(Cc3ccc(Cl)cc3Cl)C1=C[C@H](C1CCCC1)O[C@@H]2C	6.5
Cc1ccc(NC(=S)Nc2ccc(-c3nnc4n3CCCCC4)cc2)cc1C	0.2
CC(C)COc1ccc(-c2csc(N3CCC(C(N)=O)CC3)n2)cc1	-3.7
SMILES	TTR transcr act	others
O=C1CN(C(=O)OCc2ccccc2)c2ccccc2N1	14.4*	TTR inh HuH7=-9.5;TTR up confirm=0.1
O=C1CSCC(=O)N1c1ccccc1	34.5*	TTR inh HuH7=-8.6;TTR up confirm=-0.3
O=C1NC(Cc2ccc(O)cc2)c2nc3cc(Cl)ccc3c(=O)n2-c2cc3ccccc3cc21 (configuration not stated)	-1.4
COc1ccccc1CNC(=O)N1CCN(S(=O)(=O)c2ccc(Cl)cc2)CC1	37.6*	TTR inh HuH7=-13.6;TTR up confirm=0.4
CCOC(=O)c1c(C)[nH]c(C)c1C(=O)COC(=O)c1c(OC)cccc1OC	-1.4
O=P(Nc1ccccc1)(Nc1ccccc1)c1ccccc1	-2.1
O=C(c1cccc(Br)c1)N1CCN(C(=O)N2CCOCC2)CC1	0.9
COCC(C)NC(=O)Cn1c(SCc2ccccc2)nc2ccccc21 (configuration not stated)	1.4
COc1ccccc1NC(=O)CSc1nc(=O)n2cc(C)ccc2n1	11.7*	TTR inh HuH7=-14.8;TTR up confirm=2.0
C#CCNC(=O)C1=C[C@@H](C2CC2)C[C@@H](OCCCCO)O1	1.4
COc1ccc(C(Nc2ccccn2)c2c(NC(=O)c3ccco3)sc(C)c2C)cc1OC (configuration not stated)	6.8
Cc1noc(C)c1COc1ccccc1C(=O)N(C)CC(=O)Nc1ccc(F)c(F)c1F	0.0
C[C@H]1[C@@H](OC(=O)NCc2ccco2)CC[C@@]23CCCN2C(=O)CCC[C@@H]13	3.3
CCCn1nc2cc(C(=O)NCc3ccccc3OC)ccc2c1OCC	-0.5
O=C(Cn1[nH]c(=O)c2ccccc2c1=O)Nc1ccc(-c2nnc3n2CCCCC3)cc1	11.6*	TTR inh HuH7=-15.3;TTR up confirm=1.1
COc1ccc(N2C(=O)CC(N3CCN(C(=O)c4ccco4)CC3)C2=O)cc1 (configuration not stated)	-1.2
CCOc1nc(NC(=O)NS(=O)(=O)c2cccc(Cl)c2)nc(-c2ccccc2)n1	-0.1
COC(=O)c1cccc(Cn2ccc3ccc(-c4ccc5ccn(C(=O)C6CCC6)c5c4)cc32)c1	1.2
COc1ccc(CNC(=O)O[C@H]2CC[C@@]34CCCN3C(=O)CCC[C@H]4[C@H]2C)cc1	-1.6
C[C@H]1C(c2ccccc2F)O[C@]2(C[C@H](O)c3c(ccc4ccccc34)O2)C[C@@H]1O (some centres not stated)	-0.5
CC(C)NC(=O)C1(C)CSCC(=O)N1CCOc1ccccc1 (configuration not stated)	-0.7
CCNC(=O)C1(C)CCN(Cc2ccc(OC(F)(F)F)cc2)C1 (configuration not stated)	-2.2
COc1cccc(C(=O)Nc2nc(-c3ccncc3)cs2)c1	-0.9
C=CCN(CC=C)C[C@@H]1CSCCS(=O)(=O)N1	0.3
CCCCNC(=O)C1(C)CCCCN1C(=O)c1ccc2c(c1)CCO2 (configuration not stated)	1.6
SMILES	TTR transcr act	others
COc1ccc(CN2C(=O)c3cccnc3C2=O)cc1S(=O)(=O)NCc1ccc(C)cc1	-2.2
O=C(CCC(=O)N/N=C/c1ccco1)N/N=C/c1ccco1	-1.1
Cc1cccc(NC(=O)CCC(=O)N/N=C/c2ccco2)c1	9.7*	TTR inh HuH7=-15.1;TTR up confirm=0.0
COc1ccc(NC(=O)c2cc(C)on2)cc1OC	4.7
CC(C)COC(=O)N(C)C[C@H]1OCc2cnnn2CCCC(=O)N([C@H](C)CO)C[C@H]1C	-0.8
CC1CCCN(C(=O)CCc2ccccc2)C1 (configuration not stated)	1.2
N#CC1CCN(c2nc(-c3ccc(Br)cc3)cs2)CC1	-0.1
Cc1c(C(=O)N2CCN(S(=O)(=O)c3ccccc3)CC2)oc2ccc(Br)cc12	31.2*	TTR inh HuH7=-18.6;TTR up confirm=-0.1
CCC(=O)c1ccc(OCC(=O)N(C)CC(=O)Nc2cccc(F)c2)cc1	10.0*	TTR inh HuH7=-13.5;TTR up confirm=-0.1
C=CCCO[C@@H]1O[C@@H](C)[C@H](O)C[C@H]1O	1.0

Bioassay records from PubChem.
